# Values without a mark were called inactive. The source made the active and inactive calls. The rule behind the calls is not given here.
# System: 80kDa SH
# Assay: serine hydrolase inhibition in mouse brain membranes, late-stage follow-up, selectivity assay for DAGLb inhibitor project, biochemical, gel-based competitive ABPP, fluorescence, set 2 (AID 602323)
# Settings: mouse brain membrane, at 1 µM, hits give high values
row,SMILES,inhibition
1,O=C(N1CCCCC1Cc1ccccc1)n1cc(-c2ccc(-c3ccccc3C(F)(F)F)cc2)nn1 (centres undefined),0%
2,O=C(N1CCCCC1Cc1ccccc1)n1cc(-c2ccc(-c3cccc(C(F)(F)F)c3)cc2)nn1 (centres undefined),0%
3,O=C(N1CCCCC1Cc1ccccc1)n1cc(-c2cc(F)cc(F)c2)nn1 (centres undefined),80% (active)
4,O=C(N1CCCCC1Cc1ccccc1)n1cc(-c2ccc(-c3ccccc3CO)cc2)nn1 (centres undefined),5%
5,O=C(N1CCCCC1Cc1ccccc1)n1cc(-c2ccc(Br)cc2)nn1 (centres undefined),50% (active)
6,CC(C)(C)OC(=O)NCCCCCN(CCc1ccccc1)C(=O)n1cc(-c2ccc(OC(F)(F)F)cc2)nn1,80% (active)
7,O=C(N1CCCCC1Cc1ccccc1)n1cc(-c2ccc(OC(F)(F)F)cc2)nn1 (centres undefined),20%
8,CC(C)CN(CCc1ccccc1)C(=O)n1cc(-c2ccc(OC(F)(F)F)cc2)nn1,80% (active)
9,O=C(N1CCCCC1Cc1ccccc1)n1cc(-c2ccc(-c3ccccc3OC(F)(F)F)cc2)nn1 (centres undefined),10%
10,O=C(c1ccc(-c2ccc(-c3cn(C(=O)N4CCCCC4Cc4ccccc4)nn3)cc2)cc1)N1CCCCC1 (centres undefined),40%
11,COc1ccccc1-c1ccc(-c2cn(C(=O)N3CCCCC3Cc3ccccc3)nn2)cc1 (centres undefined),0%
12,O=C(N1CCCCC1Cc1ccccc1)n1cc(-c2ccc(-c3ccccc3Cl)cc2)nn1 (centres undefined),0%
13,O=C(N1CCCCC1Cc1ccccc1)n1ncc(-c2ccc(OC(F)(F)F)cc2)n1 (centres undefined),50% (active)
14,O=C(N1CCCCC1Cc1ccccc1)n1cc(-c2ccc(-c3ccc(OC(F)(F)F)cc3)cc2)nn1 (centres undefined),0%
15,O=C(N1CCCCC1Cc1ccccc1)n1cc(-c2ccccc2-c2ccccc2)nn1 (centres undefined),80% (active)
16,O=C(c1ccc(-c2cn(C(=O)N3CCCCC3Cc3ccccc3)nn2)cc1)N1CCCCC1 (centres undefined),20%
17,O=C(N1CCCCC1Cc1ccccc1)n1cc(-c2ccc(-c3ccc(C(F)(F)F)cc3)cc2)nn1 (centres undefined),0%
18,O=C(N(CCc1ccccc1)Cc1ccco1)n1cc(-c2ccc(OC(F)(F)F)cc2)nn1,80% (active)
19,O=C(N1CCCCC1Cc1ccccc1)n1cc(-c2ccc(-c3ccc4c(c3)OCO4)cc2)nn1 (centres undefined),0%
20,O=C(N1CCCCC1Cc1ccccc1)n1cc(-c2cccc(-c3ccccc3)c2)nn1 (centres undefined),0%
21,O=C(N1CCCCC1Cc1ccccc1)n1cc(-c2ccc(-c3ccoc3)cc2)nn1 (centres undefined),20%
22,Cc1ccccc1-c1ccc(-c2cn(C(=O)N3CCCCC3Cc3ccccc3)nn2)cc1 (centres undefined),0%
23,O=C(N1CCCCC1Cc1ccccc1)n1cc(-c2ccc(-c3cccc(CO)c3)cc2)nn1 (centres undefined),10%
24,O=C(N1CCCCC1Cc1ccccc1)n1ncc(C(O)(c2ccccc2)c2ccccc2)n1 (centres undefined),20%

# Source: PubChem BioAssay AID602323 (The Scripps Research Institute Molecular Screening Center, 2012)
